From PubChem BioAssay AID1159580 (chemical genetic matrix, 2015)
In all, about 5,500 compounds went through this assay and about 2,000 (36%) were called active. Not shown: some 18% with an inconclusive outcome. Cut-off read from the data, not from the text of the source: active = normalized growth mostly below about 0.91 (no sharp cut-off); inconclusive = no clear call, values can overlap the other calls; inactive = mostly above about 0.92. Some of the results follow.

Assay: chemical genetic growth profiling, strain panel (AID 1159580);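 note: tested at 20 µM; growth read once vehicle control cultures reached saturation at 30 °C; 1 = growth at the plate median or of vehicle wells; lower values mean less growth of the strain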
Details: growth OD
[1] = S. cerevisiae deletion strains, locus YDL101C, strain DUN1, stronger effect = lower value
[2] = S. cerevisiae deletion strains, locus YHR030C, strain SLT2, stronger effect = lower value

Measured: normalized growth

Cc1ccc(S(=O)(=O)CCSC2=CC(=O)CC(C)(C)S2)cc1
inactive: S. cerevisiae deletion strains, locus YAR019C, strain CDC15, stronger effect = lower value 1.01 | S. cerevisiae deletion strains, locus YBL105C, strain PKC1, stronger effect = lower value 0.987 | S. cerevisiae deletion strains, locus YBR135W, strain CKS1, stronger effect = lower value 1 | S. cerevisiae deletion strains, locus YBR136W, strain MEC1, stronger effect = lower value 1 | S. cerevisiae deletion strains, locus YBR160W, strain CDC28, stronger effect = lower value 0.998 | S. cerevisiae deletion strains, locus YDL017W, strain CDC7, stronger effect = lower value 0.998 | S. cerevisiae deletion strains, locus YDL028C, strain MPS1, stronger effect = lower value 1 | [1] 1 | S. cerevisiae deletion strains, locus YDL108W, strain KIN28, stronger effect = lower value 1 | S. cerevisiae deletion strains, locus YDL132W, strain cdc53, stronger effect = lower value 1 | S. cerevisiae deletion strains, locus YDL214C, strain PRR2, stronger effect = lower value 0.98 | S. cerevisiae deletion strains, locus YDR052C, strain DBF4, stronger effect = lower value 1 | S. cerevisiae deletion strains, locus YDR054C, strain cdc34, stronger effect = lower value 0.998 | S. cerevisiae deletion strains, locus YDR226W, strain ADK1, stronger effect = lower value 0.994 | S. cerevisiae deletion strains, locus YDR477W, strain SNF1, stronger effect = lower value 0.974 | S. cerevisiae deletion strains, locus YER123W, strain YCK3, stronger effect = lower value 0.924 | S. cerevisiae deletion strains, locus YER133W, strain GLC7, stronger effect = lower value 0.895 | S. cerevisiae deletion strains, locus YFL009W, strain cdc4, stronger effect = lower value 0.997 | S. cerevisiae deletion strains, locus YFL029C, strain CAK1, stronger effect = lower value 1.01 | S. cerevisiae deletion strains, locus YFR003C, strain YPI1, stronger effect = lower value 0.997 | S. cerevisiae deletion strains, locus YFR019W, strain FAB1, stronger effect = lower value 0.905 | S. cerevisiae deletion strains, locus YFR028C, strain CDC14, stronger effect = lower value 0.998 | S. cerevisiae deletion strains, locus YGR040W, strain KSS1, stronger effect = lower value 0.948 | S. cerevisiae deletion strains, locus YGR052W, strain FMP48, stronger effect = lower value 0.987 | S. cerevisiae deletion strains, locus YGR092W, strain DBF2, stronger effect = lower value 1 | [2] 0.987 | S. cerevisiae deletion strains, locus YHR079C, strain IRE1, stronger effect = lower value 1.06 | S. cerevisiae deletion strains, locus YHR082C, strain KSP1, stronger effect = lower value 1.08 | S. cerevisiae deletion strains, locus YHR205W, strain SCH9, stronger effect = lower value 0.988 | S. cerevisiae deletion strains, locus YIL147C, strain SLN1, stronger effect = lower value 0.997 | S. cerevisiae deletion strains, locus YJL095W, strain BCK1, stronger effect = lower value 0.948 | S. cerevisiae deletion strains, locus YJL128C, strain PBS2, stronger effect = lower value 1.02 | S. cerevisiae deletion strains, locus YJL157C, strain FAR1, stronger effect = lower value 0.973 | S. cerevisiae deletion strains, locus YJR016C, strain ILV3, stronger effect = lower value 0.999 | S. cerevisiae deletion strains, locus YJR066W, strain TOR1 (second series), stronger effect = lower value 0.892 | S. cerevisiae deletion strains, locus YJR066W, strain TOR1, stronger effect = lower value 1.04 | S. cerevisiae deletion strains, locus YKL048C, strain ELM1, stronger effect = lower value 0.985 | S. cerevisiae deletion strains, locus YKL067W, strain YNK1, stronger effect = lower value 0.987 | S. cerevisiae deletion strains, locus YKL101W, strain HSL1, stronger effect = lower value 0.995 | S. cerevisiae deletion strains, locus YKL193C, strain SDS22, stronger effect = lower value 1 | S. cerevisiae deletion strains, locus YKL203C, strain TOR2, stronger effect = lower value 0.978 | S. cerevisiae deletion strains, locus YLR113W, strain HOG1, stronger effect = lower value 1.05 | S. cerevisiae deletion strains, locus YLR133W, strain CKI1, stronger effect = lower value 0.963 | S. cerevisiae deletion strains, locus YLR403W, strain SFP1, stronger effect = lower value 0.95 | S. cerevisiae deletion strains, locus YML070W, strain DAK1, stronger effect = lower value 0.965 | S. cerevisiae deletion strains, locus YMR001C, strain CDC5, stronger effect = lower value 0.999 | S. cerevisiae deletion strains, locus YMR205C, strain PFK2 (second series), stronger effect = lower value 0.974 | S. cerevisiae deletion strains, locus YMR277W, strain FCP1, stronger effect = lower value 1 | S. cerevisiae deletion strains, locus YNL006W, strain LST8, stronger effect = lower value 0.996 | S. cerevisiae deletion strains, locus YNL020C, strain ARK1, stronger effect = lower value 0.979 | S. cerevisiae deletion strains, locus YNL161W, strain CBK1, stronger effect = lower value 1 | S. cerevisiae deletion strains, locus YNL183C, strain NPR1, stronger effect = lower value 1.02 | S. cerevisiae deletion strains, locus YNL207W, strain RIO2, stronger effect = lower value 1 | S. cerevisiae deletion strains, locus YNL222W, strain SSU72, stronger effect = lower value 1 | S. cerevisiae deletion strains, locus YNL307C, strain MCK1 (second series), stronger effect = lower value 0.977 | S. cerevisiae deletion strains, locus YOL078W, strain AVO1, stronger effect = lower value 0.997 | S. cerevisiae deletion strains, locus YOL136C, strain PFK27, stronger effect = lower value 0.929 | S. cerevisiae deletion strains, locus YOR061W, strain CKA2, stronger effect = lower value 0.969 | S. cerevisiae deletion strains, locus YOR119C, strain RIO1, stronger effect = lower value 0.996 | S. cerevisiae deletion strains, locus YOR231W, strain MKK1, stronger effect = lower value 0.968 | S. cerevisiae deletion strains, locus YOR329C, strain SCD5, stronger effect = lower value 1 | S. cerevisiae deletion strains, locus YPL031C, strain PHO85, stronger effect = lower value 0.961 | S. cerevisiae deletion strains, locus YPL153C, strain RAD53, stronger effect = lower value 0.959 | S. cerevisiae deletion strains, locus YPL204W, strain HRR25, stronger effect = lower value 0.912 | S. cerevisiae deletion strains, locus YPL209C, strain IPL1, stronger effect = lower value 0.998 | S. cerevisiae deletion strains, locus YPL256C, strain CLN2, stronger effect = lower value 1.09 | S. cerevisiae deletion strains, locus YPR025C, strain CCL1, stronger effect = lower value 1 | S. cerevisiae deletion strains, locus YPR106W, strain ISR1, stronger effect = lower value 1.01 | S. cerevisiae deletion strains, locus YPR111W, strain DBF20, stronger effect = lower value 0.999 | S. cerevisiae deletion strains, strain NNK1, stronger effect = lower value 1.03 | S. cerevisiae deletion strains, strain TSCII, stronger effect = lower value 1

CC(=O)c1sc(SCc2ccc(Cl)cc2)c2c1CC(C)(C)CC2=O
inactive: S. cerevisiae deletion strains, locus YAL013W, strain DEP1, stronger effect = lower value 0.97 | S. cerevisiae deletion strains, locus YBR229C, strain ROT2, stronger effect = lower value 1.06 | [1] 1.01 | S. cerevisiae deletion strains, locus YDL134C, strain PPH21, stronger effect = lower value 0.976 | S. cerevisiae deletion strains, locus YDR150W, strain NUM1, stronger effect = lower value 0.954 | S. cerevisiae deletion strains, locus YEL061C, strain CIN8, stronger effect = lower value 1.07 | S. cerevisiae deletion strains, locus YGR078C, strain PAC10, stronger effect = lower value 1 | [2] 0.793 | S. cerevisiae deletion strains, locus YHR087W, strain rtc3, stronger effect = lower value 1 | S. cerevisiae deletion strains, locus YJR043C, strain POL32, stronger effect = lower value 0.987 | S. cerevisiae deletion strains, locus YJR075W, strain HOC1, stronger effect = lower value 1.05 | S. cerevisiae deletion strains, locus YKL190W, strain CNB1, stronger effect = lower value 0.966 | S. cerevisiae deletion strains, locus YLR039C, strain RIC1, stronger effect = lower value 0.938 | S. cerevisiae deletion strains, locus YLR058C, strain SHM2 (second series), stronger effect = lower value 1.01 | S. cerevisiae deletion strains, locus YLR085C, strain ARP6, stronger effect = lower value 1.02 | S. cerevisiae deletion strains, locus YLR262C, strain YPT6, stronger effect = lower value 0.941 | S. cerevisiae deletion strains, locus YML094W, strain GIM5, stronger effect = lower value 1.01 | S. cerevisiae deletion strains, locus YMR219W, strain ESC1, stronger effect = lower value 1.03 | S. cerevisiae deletion strains, locus YMR263W, strain SAP30, stronger effect = lower value 0.936 | S. cerevisiae deletion strains, locus YMR307W, strain GAS1, stronger effect = lower value 1.03 | S. cerevisiae deletion strains, locus YNL128W, strain TEP1, stronger effect = lower value 0.981 | S. cerevisiae deletion strains, locus YNL153C, strain GIM3, stronger effect = lower value 0.971 | S. cerevisiae deletion strains, locus YNL298W, strain CLA4 (second series), stronger effect = lower value 0.952 | S. cerevisiae deletion strains, locus YNL322C, strain KRE1, stronger effect = lower value 0.993 | S. cerevisiae deletion strains, locus YNR030W, strain Alg12, stronger effect = lower value 0.941 | S. cerevisiae deletion strains, locus YPL055C, strain LGE1, stronger effect = lower value 1.12 | S. cerevisiae deletion strains, locus YPL241C, strain CIN2, stronger effect = lower value 0.907 | S. cerevisiae deletion strains, locus YPR135W, strain CTF4, stronger effect = lower value 0.819 | S. cerevisiae strains, strain wild type, stronger effect = lower value 0.955
